About 14,000 (4.5%) of roughly 310,000 compounds showed an effect of 50% or more. Effects have a minus sign here. The list comes from a sample in which strong results are over-represented; it also holds similar structures and randomly drawn compounds.
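Note: peak tail current of the secondary pulse compared with the same well before compound.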

The experiment deals with human ether-à-go-go-related gene (hERG) potassium channel (human, UniProt Q12809). Kind of experiment: primary screen, population patch clamp on CHO cells stably expressing hERG; higher = less effect of the substance.
Chain of human ether-à-go-go-related gene (hERG) potassium channel (Q12809 whole entry, looked up): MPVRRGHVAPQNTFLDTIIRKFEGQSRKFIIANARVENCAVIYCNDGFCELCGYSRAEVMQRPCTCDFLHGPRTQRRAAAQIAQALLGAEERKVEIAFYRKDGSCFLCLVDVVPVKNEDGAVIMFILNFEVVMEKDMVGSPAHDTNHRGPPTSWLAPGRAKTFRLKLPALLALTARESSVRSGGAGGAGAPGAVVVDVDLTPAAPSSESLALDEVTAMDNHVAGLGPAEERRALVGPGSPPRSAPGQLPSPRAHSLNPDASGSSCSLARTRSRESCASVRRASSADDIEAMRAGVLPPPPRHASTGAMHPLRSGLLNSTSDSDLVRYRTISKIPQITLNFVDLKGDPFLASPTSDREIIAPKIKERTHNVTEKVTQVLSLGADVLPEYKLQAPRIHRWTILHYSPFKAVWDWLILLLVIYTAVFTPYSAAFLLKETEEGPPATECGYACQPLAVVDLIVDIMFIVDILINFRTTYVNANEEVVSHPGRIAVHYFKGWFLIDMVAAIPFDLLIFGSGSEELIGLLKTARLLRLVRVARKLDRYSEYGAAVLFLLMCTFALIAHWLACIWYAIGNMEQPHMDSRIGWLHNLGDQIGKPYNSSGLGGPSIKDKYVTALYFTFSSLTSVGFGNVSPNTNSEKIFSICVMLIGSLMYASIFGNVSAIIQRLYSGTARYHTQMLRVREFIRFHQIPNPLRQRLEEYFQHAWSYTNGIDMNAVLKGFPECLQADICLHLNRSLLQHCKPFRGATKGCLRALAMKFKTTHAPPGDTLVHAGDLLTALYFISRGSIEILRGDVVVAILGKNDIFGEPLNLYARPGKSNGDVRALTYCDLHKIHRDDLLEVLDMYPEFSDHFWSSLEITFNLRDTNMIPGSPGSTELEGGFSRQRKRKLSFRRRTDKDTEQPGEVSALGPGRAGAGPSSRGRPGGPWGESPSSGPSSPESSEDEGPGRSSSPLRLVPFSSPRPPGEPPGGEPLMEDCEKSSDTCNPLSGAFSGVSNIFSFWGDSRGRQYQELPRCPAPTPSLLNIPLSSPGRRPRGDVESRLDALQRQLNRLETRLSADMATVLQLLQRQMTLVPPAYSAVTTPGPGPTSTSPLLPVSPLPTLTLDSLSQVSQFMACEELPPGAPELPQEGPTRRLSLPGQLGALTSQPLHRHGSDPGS
As for `O=C(CNC(=S)N(Cc1ccccc1F)C1CCCCC1)NCCN1CCOCC1`, the “hERG current change (%, negative = inhibition) at 10uM” value came out at 43.3%.
Turning to `C=CCn1c(SCC(=O)Nc2cccc3ccccc23)nnc1-c1cnccn1`, the “hERG current change (%, negative = inhibition) at 10uM” value was -39.9%.
With `Cc1cc(C)c2sc(N(CCCN(C)C)C(=O)COc3ccc(Cl)cc3)nc2c1.Cl`, the “hERG current change (%, negative = inhibition) at 10uM” value is -1.13%.
Turning to `Cc1ccc(S(=O)(=O)Cn2nnnc2C(c2ccc(F)cc2)N2CCC(C(N)=O)CC2)cc1` (stereo not shown), the “hERG current change (%, negative = inhibition) at 10uM” value is -44.1%.
Consider `CCN1CCN(C(=O)c2ccc(Cl)c(S(=O)(=O)N3CCCCCC3)c2)CC1.Cl`, for which the “hERG current change (%, negative = inhibition) at 10uM” value was -60.9%.
Turning to `COc1ccc(NC(=O)C2CCCN(S(=O)(=O)c3ccc4c(c3)CCCN4C(C)=O)C2)cc1` (stereo not shown), the “hERG current change (%, negative = inhibition) at 10uM” value is on record as 9.31%.
The result for `CCOc1ccc(NC(=O)CN(C)C(=O)CCCc2c[nH]c3ccccc23)cc1OCC` reads -3.25%; that for `N#CC(C#N)=Cc1ccc(N2CCCC2)cc1`, 4.17%.
The result for `Cn1nnnc1SC1CC(=O)N(c2ccccc2)C1=O` (stereo not shown) reads 2.48%.
On to `Cc1c(C)n(-c2ccccc2)c2ncnc(NCCCN(C)C)c12`, for which the “hERG current change (%, negative = inhibition) at 10uM” value is recorded as 0.841%.
In the case of `O=C(CSc1nnc(-c2ccco2)n1Cc1ccco1)NCc1ccccc1`, the “hERG current change (%, negative = inhibition) at 10uM” value is on record as -50.8%.
The result for `O=C(Cc1ccc(Br)cc1)N1CCN(c2ccc(F)cc2)CC1` reads -49.9%; that for `Br.Cc1ccc(S(=O)(=O)CCSC(=N)N)cc1`, 13.1%; that for `COc1cc(Br)c(C2C(C#N)=C(N)Oc3n[nH]c(-c4cccnc4)c32)cc1OC` (stereo not shown), 6.8%.
The result for `O=C1OCCC1Sc1nnc(-c2cccs2)n1Cc1ccccc1` (stereo not shown) reads -29.5%; that for `COc1ccc2c(Cl)c(-c3nnc(SCC(=O)c4ccccc4)n3C)sc2c1`, 8.28%; that for `COc1ccc(Nc2nc(N)nc(CSC(=S)N3CCCCC3)n2)cc1`, 0.179%.
For `Cc1cccc(OCCNc2cc(N3CCOCC3)ccc2[N+](=O)[O-])c1`, the “hERG current change (%, negative = inhibition) at 10uM” value is listed as -12.8%.
Next, `O=C(COc1ccc(Cl)cc1Cl)N1CCCN(C(=O)COc2ccc(Cl)cc2Cl)CC1`: -47.2%; `Cc1ccc(CNCC2CCCO2)o1` (stereo not shown): 7.37%.
Next, `CN(C1CCCCC1)S(=O)(=O)c1cccc(C(=O)Nc2ccccn2)c1`: -53.7%.
`C/C(=N\NC(=O)c1cccc(S(=O)(=O)N2CCCC2)c1)c1ccco1`: the “hERG current change (%, negative = inhibition) at 10uM” value is on record as 14.1%.
Next, `CCN(CC(=O)Nc1ccccc1OC)C(=O)c1ccc(NS(=O)(=O)c2ccc(C(C)=O)cc2)cc1`: 0.13%; `Cc1ccc(S(=O)(=O)NC(CC(=O)N2CCC3(CC2)OCCO3)c2ccco2)cc1` (stereo not shown): 3.51%; `CCN1CCN(C(=O)/C(C#N)=C/c2ccc(OC(F)F)cc2)CC1.Cl`: -74.3%.

Values taken from PMC4336329 (PLoS ONE, 2015).
